Laboratory results reported in article PMC7862700, “An all-to-all approach to the identification of sequence-specific readers for epigenetic DNA modifications on cytosine”.

Assays:
Assay in all cases: DAPPL (digital affinity profiling via proximity ligation, sequencing); 10 mM Tris-HCl pH 7.5, 50 mM NaCl, 1 mM DTT, 4% glycerol, room temperature, 30 min; GST-TFs on glutathione beads, 16-mer random dsDNA library, 0.1% formaldehyde crosslink after washing; high values mean tight binding
FEV = target: T1, FEV (Homo sapiens, UniProt Q99581 1-238); conditions: protein: recombinant; tags: N-terminal GST; dsDNA, one strand shown
T1 sequence: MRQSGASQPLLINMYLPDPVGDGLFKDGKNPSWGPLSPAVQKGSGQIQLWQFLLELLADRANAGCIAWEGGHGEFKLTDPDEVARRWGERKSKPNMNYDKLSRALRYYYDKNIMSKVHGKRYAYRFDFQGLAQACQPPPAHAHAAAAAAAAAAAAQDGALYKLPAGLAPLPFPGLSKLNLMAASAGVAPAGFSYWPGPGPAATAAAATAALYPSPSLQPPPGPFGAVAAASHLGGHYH
Method in brief: (§1)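 After expression in yeast as GST fusions, human transcription factors were bound to glutathione beads, DNA-barcoded and mixed with a tag-only sample. The pools were incubated with 200 nmole of a 16-mer random double-stranded DNA library in Tris/NaCl/DTT/glycerol buffer (30 min, room temperature), washed and crosslinked with 0.1% formaldehyde. Proximity ligation with BsaI/T4 ligase ran for 1 h at 37 °C, before PCR amplification and sequencing on an Illumina NextSeq500. Binding signal is a hexamer's read frequency for a factor divided by its frequency for the tag-only sample.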

ETV5 = ETV5 (Homo sapiens, UniProt P41161 1-510); conditions: protein: recombinant; tags: N-terminal GST; dsDNA, one strand shown
Chain of ETV5 (P41161 whole entry): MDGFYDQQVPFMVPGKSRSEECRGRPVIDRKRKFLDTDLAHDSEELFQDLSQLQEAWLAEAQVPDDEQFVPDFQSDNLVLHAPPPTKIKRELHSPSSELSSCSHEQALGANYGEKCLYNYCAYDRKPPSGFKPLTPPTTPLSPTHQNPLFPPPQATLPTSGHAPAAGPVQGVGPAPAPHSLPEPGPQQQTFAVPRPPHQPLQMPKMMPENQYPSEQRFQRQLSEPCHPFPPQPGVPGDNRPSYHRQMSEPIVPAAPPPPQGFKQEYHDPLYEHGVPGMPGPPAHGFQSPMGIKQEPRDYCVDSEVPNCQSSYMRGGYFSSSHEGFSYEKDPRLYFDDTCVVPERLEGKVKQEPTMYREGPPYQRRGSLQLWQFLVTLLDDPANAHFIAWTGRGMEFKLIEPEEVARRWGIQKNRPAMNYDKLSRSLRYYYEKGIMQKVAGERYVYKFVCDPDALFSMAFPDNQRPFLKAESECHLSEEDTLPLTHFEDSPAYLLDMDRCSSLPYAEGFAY
Method in brief: as §1

HSF1 = HSF1 (Homo sapiens, UniProt Q00613 1-529); conditions: protein: recombinant; tags: N-terminal GST; chain copies: 3; dsDNA, one strand shown
Chain of HSF1 (Q00613 whole entry): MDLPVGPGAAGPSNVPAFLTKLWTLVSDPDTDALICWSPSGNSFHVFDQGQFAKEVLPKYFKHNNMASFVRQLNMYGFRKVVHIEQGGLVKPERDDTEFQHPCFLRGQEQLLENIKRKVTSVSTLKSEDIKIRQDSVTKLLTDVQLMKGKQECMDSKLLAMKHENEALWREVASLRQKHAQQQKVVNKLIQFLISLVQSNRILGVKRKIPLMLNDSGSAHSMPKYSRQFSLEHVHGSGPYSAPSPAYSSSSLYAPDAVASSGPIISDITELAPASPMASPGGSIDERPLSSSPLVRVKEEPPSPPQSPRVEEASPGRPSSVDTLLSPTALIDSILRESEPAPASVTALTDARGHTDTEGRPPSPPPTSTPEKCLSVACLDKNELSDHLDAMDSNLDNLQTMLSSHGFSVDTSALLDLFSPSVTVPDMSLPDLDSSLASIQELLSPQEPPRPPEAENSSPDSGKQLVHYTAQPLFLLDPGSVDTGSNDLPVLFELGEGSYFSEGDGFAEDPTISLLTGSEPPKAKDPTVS
Method in brief: as §1

SPIC = target: T2, SPIC (Homo sapiens, UniProt Q8N5J4 1-248); conditions: protein: recombinant; tags: N-terminal GST; dsDNA, one strand shown
T2 sequence: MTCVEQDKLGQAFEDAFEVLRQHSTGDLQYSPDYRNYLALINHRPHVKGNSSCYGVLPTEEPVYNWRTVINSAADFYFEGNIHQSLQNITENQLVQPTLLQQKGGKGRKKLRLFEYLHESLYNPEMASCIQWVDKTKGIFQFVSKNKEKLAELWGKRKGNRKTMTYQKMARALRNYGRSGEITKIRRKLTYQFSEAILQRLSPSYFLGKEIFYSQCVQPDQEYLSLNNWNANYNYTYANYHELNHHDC
Method in brief: as §1

ELF4 = ELF4 (Homo sapiens, UniProt Q99607 1-663); conditions: protein: recombinant; tags: N-terminal GST; dsDNA, one strand shown
Chain of ELF4 (Q99607 whole entry): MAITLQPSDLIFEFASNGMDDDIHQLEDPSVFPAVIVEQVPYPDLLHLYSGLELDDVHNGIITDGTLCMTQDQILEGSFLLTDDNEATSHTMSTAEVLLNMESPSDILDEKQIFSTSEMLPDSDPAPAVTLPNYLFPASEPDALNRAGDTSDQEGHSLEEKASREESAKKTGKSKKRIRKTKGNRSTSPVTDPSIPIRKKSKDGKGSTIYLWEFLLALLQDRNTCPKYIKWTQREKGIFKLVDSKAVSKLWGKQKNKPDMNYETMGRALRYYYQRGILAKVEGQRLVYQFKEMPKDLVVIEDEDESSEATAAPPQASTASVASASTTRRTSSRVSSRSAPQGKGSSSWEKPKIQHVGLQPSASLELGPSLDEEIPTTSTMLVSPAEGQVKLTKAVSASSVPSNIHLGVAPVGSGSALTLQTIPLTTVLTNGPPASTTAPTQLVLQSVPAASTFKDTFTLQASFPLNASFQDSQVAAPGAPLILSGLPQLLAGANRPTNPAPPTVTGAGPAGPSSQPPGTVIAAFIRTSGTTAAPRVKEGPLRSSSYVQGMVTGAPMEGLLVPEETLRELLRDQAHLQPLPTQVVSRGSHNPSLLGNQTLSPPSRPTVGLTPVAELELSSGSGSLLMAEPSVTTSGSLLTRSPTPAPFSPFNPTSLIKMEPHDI
Method in brief: as §1

ELK4 = target: T3, ELK4 (Homo sapiens, UniProt P28324-2 1-405); conditions: protein: recombinant; tags: N-terminal GST; dsDNA, one strand shown
T3 sequence: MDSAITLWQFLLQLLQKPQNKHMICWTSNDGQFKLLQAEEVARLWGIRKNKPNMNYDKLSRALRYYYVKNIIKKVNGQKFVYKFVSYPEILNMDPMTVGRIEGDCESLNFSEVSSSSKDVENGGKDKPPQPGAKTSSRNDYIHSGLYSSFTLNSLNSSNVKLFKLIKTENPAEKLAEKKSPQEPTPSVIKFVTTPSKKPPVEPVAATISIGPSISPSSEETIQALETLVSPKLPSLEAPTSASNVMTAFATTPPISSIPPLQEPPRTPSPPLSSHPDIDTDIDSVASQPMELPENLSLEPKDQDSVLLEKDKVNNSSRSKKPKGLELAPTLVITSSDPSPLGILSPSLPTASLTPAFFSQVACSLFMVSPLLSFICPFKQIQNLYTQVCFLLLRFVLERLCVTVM
Method in brief: as §1

ETV2 = target: T4, ETV2 (Homo sapiens, UniProt O00321 1-342); conditions: protein: recombinant; tags: N-terminal GST; dsDNA, one strand shown
T4 sequence: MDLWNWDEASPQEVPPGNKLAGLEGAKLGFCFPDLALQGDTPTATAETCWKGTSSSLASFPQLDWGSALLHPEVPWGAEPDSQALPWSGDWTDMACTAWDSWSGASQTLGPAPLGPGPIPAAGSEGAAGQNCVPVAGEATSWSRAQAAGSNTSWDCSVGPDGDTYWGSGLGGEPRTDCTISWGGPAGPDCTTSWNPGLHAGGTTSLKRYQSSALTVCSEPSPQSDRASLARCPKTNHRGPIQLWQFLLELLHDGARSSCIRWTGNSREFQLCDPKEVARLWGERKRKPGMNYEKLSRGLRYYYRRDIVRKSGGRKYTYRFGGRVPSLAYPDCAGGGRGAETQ
Method in brief: as §1

ELF3 = target: T5, ELF3 (Homo sapiens, UniProt P78545 1-371); conditions: protein: recombinant; tags: N-terminal GST; dsDNA, one strand shown
T5 sequence: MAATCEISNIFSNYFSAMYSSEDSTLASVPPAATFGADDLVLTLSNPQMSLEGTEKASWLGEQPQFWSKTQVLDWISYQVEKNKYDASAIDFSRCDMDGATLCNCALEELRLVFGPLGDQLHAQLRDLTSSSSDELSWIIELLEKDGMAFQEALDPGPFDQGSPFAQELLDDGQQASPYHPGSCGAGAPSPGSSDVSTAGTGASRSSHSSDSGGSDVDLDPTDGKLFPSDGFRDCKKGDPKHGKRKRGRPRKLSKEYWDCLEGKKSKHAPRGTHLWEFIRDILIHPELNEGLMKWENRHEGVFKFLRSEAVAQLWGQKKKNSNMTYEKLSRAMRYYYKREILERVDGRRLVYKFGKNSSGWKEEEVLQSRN
Method in brief: as §1

CRX = CRX (Homo sapiens, UniProt O43186 1-299); conditions: protein: recombinant; tags: N-terminal GST; dsDNA, one strand shown
Chain of CRX (O43186 whole entry): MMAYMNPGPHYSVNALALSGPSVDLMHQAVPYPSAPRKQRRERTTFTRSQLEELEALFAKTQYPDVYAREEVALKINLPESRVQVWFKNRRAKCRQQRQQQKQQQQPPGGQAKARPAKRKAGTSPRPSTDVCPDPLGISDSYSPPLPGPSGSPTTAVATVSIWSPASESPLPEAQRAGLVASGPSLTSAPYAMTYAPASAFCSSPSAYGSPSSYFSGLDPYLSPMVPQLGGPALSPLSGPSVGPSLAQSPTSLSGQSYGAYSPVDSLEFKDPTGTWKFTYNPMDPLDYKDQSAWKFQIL
Method in brief: as §1

ETV1 = ETV1 (Homo sapiens, UniProt P50549 1-477); conditions: protein: recombinant; tags: N-terminal GST; dsDNA, one strand shown
Chain of ETV1 (P50549 whole entry): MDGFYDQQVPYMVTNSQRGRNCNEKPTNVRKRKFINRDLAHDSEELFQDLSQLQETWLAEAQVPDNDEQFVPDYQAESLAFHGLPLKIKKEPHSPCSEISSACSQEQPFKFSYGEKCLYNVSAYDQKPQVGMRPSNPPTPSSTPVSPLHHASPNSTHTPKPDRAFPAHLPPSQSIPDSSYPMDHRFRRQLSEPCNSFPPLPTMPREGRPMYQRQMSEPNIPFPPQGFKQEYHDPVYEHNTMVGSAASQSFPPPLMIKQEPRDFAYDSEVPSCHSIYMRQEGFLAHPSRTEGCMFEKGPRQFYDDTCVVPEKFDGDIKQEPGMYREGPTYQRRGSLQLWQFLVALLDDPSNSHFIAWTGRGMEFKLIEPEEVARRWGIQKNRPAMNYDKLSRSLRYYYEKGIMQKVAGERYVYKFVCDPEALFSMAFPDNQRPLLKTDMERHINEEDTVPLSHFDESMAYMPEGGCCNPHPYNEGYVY
Method in brief: as §1

Sequence	binding signal (FEV)	binding signal (ETV5)	binding signal (HSF1)	binding signal (SPIC)	binding signal (ELF4)	binding signal (ELK4)	binding signal (ETV2)	binding signal (ELF3)	binding signal (CRX)	binding signal (ETV1)
ATGAAA	1.13 fold enrichment (6-mer frequency, TF over GST control)	1.12 fold enrichment (6-mer frequency, TF over GST control)	1.16 fold enrichment (6-mer frequency, TF over GST control)	1.24 fold enrichment (6-mer frequency, TF over GST control)	1.2 fold enrichment (6-mer frequency, TF over GST control)	1.21 fold enrichment (6-mer frequency, TF over GST control)	1.15 fold enrichment (6-mer frequency, TF over GST control)	1.19 fold enrichment (6-mer frequency, TF over GST control)	1.08 fold enrichment (6-mer frequency, TF over GST control)	1.2 fold enrichment (6-mer frequency, TF over GST control)
ACGCCT	1.17 fold enrichment (6-mer frequency, TF over GST control)	1.2 fold enrichment (6-mer frequency, TF over GST control)	1.15 fold enrichment (6-mer frequency, TF over GST control)	1.25 fold enrichment (6-mer frequency, TF over GST control)	1.21 fold enrichment (6-mer frequency, TF over GST control)	1.09 fold enrichment (6-mer frequency, TF over GST control)	1.29 fold enrichment (6-mer frequency, TF over GST control)	1.12 fold enrichment (6-mer frequency, TF over GST control)	1.08 fold enrichment (6-mer frequency, TF over GST control)	1.05 fold enrichment (6-mer frequency, TF over GST control)
TCCCTA	1.2 fold enrichment (6-mer frequency, TF over GST control)	1.43 fold enrichment (6-mer frequency, TF over GST control)	1.32 fold enrichment (6-mer frequency, TF over GST control)	1.31 fold enrichment (6-mer frequency, TF over GST control)	1.31 fold enrichment (6-mer frequency, TF over GST control)	1.19 fold enrichment (6-mer frequency, TF over GST control)	1.25 fold enrichment (6-mer frequency, TF over GST control)	1.36 fold enrichment (6-mer frequency, TF over GST control)	1.47 fold enrichment (6-mer frequency, TF over GST control)	1.32 fold enrichment (6-mer frequency, TF over GST control)
ATGATA	1.25 fold enrichment (6-mer frequency, TF over GST control)	1.17 fold enrichment (6-mer frequency, TF over GST control)	1.23 fold enrichment (6-mer frequency, TF over GST control)	1.07 fold enrichment (6-mer frequency, TF over GST control)	1.26 fold enrichment (6-mer frequency, TF over GST control)	1.27 fold enrichment (6-mer frequency, TF over GST control)	1.2 fold enrichment (6-mer frequency, TF over GST control)	1.21 fold enrichment (6-mer frequency, TF over GST control)	1.39 fold enrichment (6-mer frequency, TF over GST control)	1.17 fold enrichment (6-mer frequency, TF over GST control)
